Test results published in PubChem BioAssay (NCATS).
“And” between values parts separate entries of the source, which are not always exact repeats. Equal values may be shown once. Records with an inconclusive call do not appear. A call without a number means that no potency is given here. Where a structure was tested more than once in an assay, its records may differ in their call. The source made the active and inactive calls. Calls come from the whole dose curve; as a rule, active = well fitted inhibition curve with a large enough effect; inconclusive = small, poorly fitted or top-dose-only effect; inactive = no such curve, though single readings can be large or run the other way.

Experiment: Primary qHTS for inhibitors of nuclear receptor binding SET domain protein 2 (NSD2) in an RCH-ACV wild type WT cells (2C) (AID 1645877); note: nearly all actives have a fitted effect of over 70% in size
Conditions: RCH-ACV (leukaemia line) NSD2 WT (2C) viability, CellTiter-Glo, 72 h; series mostly up to 44.9 µM
Potency is the fitted concentration of half-maximal effect.

Which Potency does the source give for `CCOC(=O)[C@H](CCc1ccccc1)N[C@H]1CCc2ccccc2N(CC(=O)O)C1=O` here?
Its Potency is “inactive”.

For `O=C(O)c1cc(=O)[nH]c(=O)[nH]1`, which Potency is on record?
Its Potency is “inactive”.

With `CC(C)C[C@H](NC(=O)[C@H](CCc1ccccc1)NC(=O)CN1CCOCC1)C(=O)N[C@@H](Cc1ccccc1)C(=O)N[C@@H](CC(C)C)C(=O)[C@@]1(C)CO1` as the compound, how does the Potency read?
Its Potency is 6 nM (active) and 5.3 nM (active).

With `CC[C@H](NC(C)C)[C@H](O)c1ccc(O)c2[nH]c(=O)ccc12` as the compound, how does the Potency read?
The Potency was “inactive”.

With `COc1cc2ncnc(Nc3cccc(Cl)c3)c2cc1OC` as the compound, how does the Potency read?
Its Potency is 12.9 µM (active).

For `CC1(C)[C@H](C(=O)O)N2C(=O)C[C@H]2S1(=O)=O`, which Potency is on record?
The Potency was “inactive”.

For `CN(C)CCc1c[nH]c2ccc(CS(=O)(=O)N3CCCC3)cc12`, which Potency is on record?
Its Potency is “inactive”.

For `COC(=O)Nc1nc2ccc(Sc3ccccc3)cc2[nH]1`, which Potency is on record?
The Potency was 266 nM (active) and 372 nM (active).

Which Potency does the source give for `C[C@@H](NCCCc1cccc(C(F)(F)F)c1)c1cccc2ccccc12` here?
Its Potency is 15 µM (active) and 14.8 µM (active).

With `Cc1ccc(S(=O)(=O)N[C@@H](Cc2ccccc2)C(=O)CCl)cc1` as the compound, how does the Potency read?
Its Potency is 11.8 µM (active).

With `OCc1ccc(-c2nn(Cc3ccccc3)c3ccccc23)o1` as the compound, how does the Potency read?
Its Potency is 4.17 µM (active).

For `CCCOc1ccc(C(=O)OCCN(CC)CC)cc1N`, which Potency is on record?
The Potency was “inactive”.

With `COc1cccc(N(C)C(=S)Oc2ccc3c(c2)CCCC3)n1` as the compound, how does the Potency read?
The Potency was “inactive”.

Which Potency does the source give for `Cc1cccc(N(C)C(=S)Oc2ccc3ccccc3c2)c1` here?
Its Potency is “inactive and 14.8 µM (active)”.

Which Potency does the source give for `O=C(O)C1CCCN(CCC=C(c2ccccc2)c2ccccc2)C1` (centres undefined) here?
Its Potency is “inactive”.

For `CCOCC(O)COc1ccc(NC(=O)CC[S+](C)C)cc1` (centres undefined), which Potency is on record?
Its Potency is “inactive”.

For `COc1ccc(-c2ccc3cc(C(=O)O)ccc3c2)cc1C12CC3CC(CC(C3)C1)C2`, which Potency is on record?
The Potency was “inactive”.

Which Potency does the source give for `C[C@@H]1CN(c2c(F)c(N)c3c(=O)c(C(=O)O)cn(C4CC4)c3c2F)C[C@H](C)N1` here?
The Potency was “inactive”.

For `C[C@@H]1C[C@H]2[C@@H]3CCC4=CC(=O)C=C[C@]4(C)[C@@]3(Cl)[C@@H](O)C[C@]2(C)[C@@]1(OC(=O)c1ccco1)C(=O)CCl`, which Potency is on record?
Its Potency is “inactive and 1.2 nM (active)”.

For `CCN(CC)CCn1c(=O)c(Cc2ccc(OC)cc2)nc2ccccc21`, which Potency is on record?
The Potency was “inactive”.

With `CN(Cc1cc(Br)cc(Br)c1N)C1CCCCC1` as the compound, how does the Potency read?
The Potency was “inactive”.

With `CC(C)(C#N)c1cc(Cn2cncn2)cc(C(C)(C)C#N)c1` as the compound, how does the Potency read?
Its Potency is “inactive”.

For `N[C@@H](Cc1ccc(O)c(O)c1)C(=O)O`, which Potency is on record?
Its Potency is “inactive”.

With `CC(=O)CC(c1ccccc1)c1c(O)c2ccccc2oc1=O` (centres undefined) as the compound, how does the Potency read?
Its Potency is “inactive”.

For `C[C@]12C=CC(=O)C=C1CC[C@@H]1[C@@H]2C(=O)C[C@@]2(C)[C@H]1CC[C@]2(O)C(=O)CO`, which Potency is on record?
Its Potency is “inactive”.

With `Cn1nnc2c(C(N)=O)ncn2c1=O` as the compound, how does the Potency read?
The Potency was “inactive”.

Which Potency does the source give for `OC(Cn1cncn1)(Cn1cncn1)c1ccc(F)cc1F` here?
Its Potency is “inactive”.

For `CCOC(=O)[C@H](CCc1ccccc1)N[C@H]1CS[C@H](c2cccs2)CN(CC(=O)O)C1=O`, which Potency is on record?
Its Potency is “inactive”.

For `CN(CCOc1ccc(CC2SC(=O)NC2=O)cc1)c1ccccn1` (centres undefined), which Potency is on record?
The Potency was “inactive”.

With `CN(C)CCc1c[nH]c2ccc(C[C@H]3COC(=O)N3)cc12` as the compound, how does the Potency read?
Its Potency is “inactive”.

Which Potency does the source give for `Cc1nnc(C(=O)NC(C)(C)c2nc(C(=O)NCc3ccc(F)cc3)c(O)c(=O)n2C)o1` here?
Its Potency is “inactive”.

For `COC(=O)Nc1nc2ccc(S(=O)c3ccccc3)cc2[nH]1` (centres undefined), which Potency is on record?
The Potency was 7.42 µM (active) and 335 nM (active).

With `O=C(O)c1cccnc1` as the compound, how does the Potency read?
Its Potency is “inactive”.

With `CCCCc1oc2ccc(NS(C)(=O)=O)cc2c1C(=O)c1ccc(OCCCN(CCCC)CCCC)cc1` as the compound, how does the Potency read?
Its Potency is 2.99 µM (active) and 9.16 µM (active) and 6.61 µM (active).
